Several values for one entry are separate records, joined by “and”; a condition that tells them apart may be missing. Identical values can stand only once. Compounds without any hit were thinned out: in the full panel of roughly 79,000, 15% have a hit. A structure can be active in one record and inactive in another. Activity calls are given as the source filed them. No stated cut-off is given here; in the data, active means growth inhibition above about 70%; inactive means the rest.
What was measured:
[1] = NCI Yeast Anticancer Drug Screen. Data for the rad50 strain (AID 155);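 further: 0% = growth of vehicle-only cultures of the same strain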; conditions: S. cerevisiae rad50 strain growth inhibition, stronger effect = higher value
Method in brief: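 Cells are treated with compound, grown, and their growth is then scored against vehicle-only cultures of the same repair-deficient yeast strain.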

[2] = NCI Yeast Anticancer Drug Screen. Data for the mec2-1 strain (AID 157); conditions: S. cerevisiae mec2-1 strain, stronger effect = higher value
Method in brief: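 Readout is yeast growth inhibition, normalised to vehicle-treated controls, in the mec2-1 strain exposed to compound.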

[3] = NCI Yeast Anticancer Drug Screen. Data for the sgs1 mgt1 strain (AID 161);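 further: 0% = growth of cultures given vehicle only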; conditions: S. cerevisiae sgs1 mgt1 strain, stronger effect = higher value
Method in brief: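 Percent growth inhibition was derived by comparing compound-exposed mutant yeast with vehicle-exposed cultures. The strain carries alterations in DNA damage repair.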

[4] = NCI Yeast Anticancer Drug Screen. Data for the cln2 rad14 strain (AID 165);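 further: 0% = growth equal to vehicle treated cultures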; conditions: S. cerevisiae cln2 rad14 strain, stronger effect = higher value
Method in brief: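 Relative to vehicle controls, growth inhibition of compound-treated cln2 rad14 yeast was recorded.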

[5] = NCI Yeast Anticancer Drug Screen. Data for the bub3 strain (AID 167); conditions: S. cerevisiae bub3 mutant strain, stronger effect = higher value
Method in brief: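 Part of a panel of yeast mutants defective in DNA damage repair or cell cycle regulation. Each strain is grown with compound, and inhibition is calculated relative to solvent-treated cultures.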

[6] = NCI Yeast Anticancer Drug Screen. Data for the mlh1 rad18 strain (AID 175); conditions: S. cerevisiae mlh1 rad18 strain growth inhibition, stronger effect = higher value
Method in brief: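 Test agents were incubated with a yeast strain of defined genotype (DNA damage repair defect). Inhibition of growth was derived by comparison with vehicle-exposed cultures.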

[7] = at 5.0 µM (retest, dose inferred, filed as 0.5)
[8] = at 50.0 µM (retest, dose inferred, filed as 5.0)

Measured: growth inhibition

CCN(CC)CCCn1c2cc(=O)c(=O)cc-2[nH]c2cc(C)ccc21
active: [3]; [8] 74%
inactive: [1]; [7] 1% | [1]; [8] 58% | [1]; at 50.0 µM 10.4% | [2]; [7] 2% | [2]; [8] 27% | [2]; at 50.0 µM -4.3% | [3]; [7] 2% | [3]; at 50.0 µM 23.6% | [4]; [7] 5% | [4]; [8] 55% | [4]; at 50.0 µM -15.4% | [5]; [7] 3% | [5]; [8] 51% | [5]; at 50.0 µM -8.05% | [6]; [7] 3% | [6]; [8] 52% | [6]; at 50.0 µM 40%

CCOC(=O)c1c(CN2CCNCC2)nc2ccc(Cl)cc2c1-c1ccccc1
inactive: [1]; [7] 30% | [1]; [8] 30% | [1]; at 50.0 µM 29.4% | [2]; [7] 35% | [2]; [8] 35% | [2]; at 50.0 µM 14.2% | [3]; [7] 26% | [3]; [8] 26% | [3]; at 50.0 µM 68% | [4]; [7] 23% | [4]; [8] 23% | [4]; at 50.0 µM 41.1% | [5]; [7] 29% | [5]; [8] 29% | [5]; at 50.0 µM 27.6% | [6]; [7] 32% | [6]; [8] 32% | [6]; at 50.0 µM 39.5%

O=c1c(O)cccc2cc(O)c(O)c(O)c12
active: [1]; [8] 90% and 98% | [1]; at 50.0 µM 89.2% and 90.3% | [2]; [8] 94% and 98% | [2]; at 50.0 µM 91.4% and 91.2% | [3]; [8] 92% and 98% | [3]; at 50.0 µM 89.7% and 91.3% | [4]; [8] 91% and 97% | [4]; at 50.0 µM 85.5% and 87.5% | [5]; [8] 94% and 97% | [5]; at 50.0 µM 87% and 90.2% | [6]; [8] 93% and 97% | [6]; at 50.0 µM 87.2% and 91.1%
inactive: [1]; [7] 9% and 29% | [2]; [7] -22% and 25% | [3]; [7] -4% and 36% | [4]; [7] 12% and 6% | [5]; [7] 5% and 29% | [6]; [7] -4% and 48%

CCN(CC)c1ccc(NC(C(=O)c2ccccc2)c2ccccc2)cc1 (configuration not stated)
99% (active) and 44% (inactive): [5]; [8]
98.9% (active) and 37.1% (inactive): [2]; at 50.0 µM
98.7% (active) and 42.6% (inactive): [4]; at 50.0 µM
99% (active) and 46% (inactive): [1]; [8] | [6]; [8]
active: [3]; [8] 100% and 83% | [3]; at 50.0 µM 99.2% and 81.2%
98.5% (active) and 68.2% (inactive): [6]; at 50.0 µM
98% (active) and 0% (inactive): [4]; [7]
99.4% (active) and 54.9% (inactive): [1]; at 50.0 µM
99% (active) and 30% (inactive): [2]; [8]
99% (active) and 2% (inactive): [1]; [7] | [6]; [7]
99% (active) and 7% (inactive): [4]; [8]
100% (active) and 8% (inactive): [3]; [7]
99.2% (active) and 53.5% (inactive): [5]; at 50.0 µM
97% (active) and 2% (inactive): [2]; [7]
100% (active) and 2% (inactive): [5]; [7]

CCCCCCCCC(Sc1n[nH]c(=O)[nH]c1=O)C(=O)OCC (configuration not stated)
active: [1]; at 50.0 µM 85.5% | [2]; [8] 70% | [2]; at 50.0 µM 89.7% | [3]; at 50.0 µM 91.6% | [4]; [8] 88% | [4]; at 50.0 µM 84.8% | [5]; [8] 88% | [5]; at 50.0 µM 88.5% | [6]; at 50.0 µM 89.5%
inactive: [1]; [7] 4% | [1]; [8] 35% | [2]; [7] 1% | [3]; [7] 4% | [3]; [8] 29% | [4]; [7] 1% | [5]; [7] -4% | [6]; [7] 3% | [6]; [8] 48%

OCC1OC(Sc2ncc[nH]2)C(O)C(O)C1O (configuration not stated)
inactive: [1]; [7] -12% | [1]; [8] 4% | [1]; at 50.0 µM 5.1% and 4.95% | [2]; [7] -1% | [2]; [8] -10% | [2]; at 50.0 µM -7.25% and -9.95% | [3]; [7] -30% | [3]; [8] -11% | [3]; at 50.0 µM -4.55% and -7.65% | [4]; [7] 11% | [4]; [8] 3% | [4]; at 50.0 µM 4.15% and 44.2% | [5]; [7] 0% | [5]; [8] 0% | [5]; at 50.0 µM -1.3% and -3.2% | [6]; [7] -18% | [6]; [8] -14% | [6]; at 50.0 µM -17.8% and -16.8%

Oc1c(Cl)cc(Cl)c(Cl)c1Cl
active: [1]; [8] 94% and 98% | [1]; at 50.0 µM 85.2% and 98.3% | [2]; [8] 96% and 98% | [2]; at 50.0 µM 94.3% and 99.6% | [3]; [8] 98% and 86% | [3]; at 50.0 µM 80.5% and 99.3% | [4]; [8] 98% and 97% | [4]; at 50.0 µM 89.7% and 98.5% | [5]; [8] 85% and 96% | [5]; at 50.0 µM 88.8% and 99.1% | [6]; [8] 92% and 96% | [6]; at 50.0 µM 93.8% and 98.7%
inactive: [1]; [7] -2% and 11% | [2]; [7] 8% and 14% | [3]; [7] -3% and 3% | [4]; [7] 11% and -10% | [5]; [7] -3% and 39% | [6]; [7] 4% and 7%

NC(=O)c1cc(Br)cc(Br)c1O
active: [1]; [8] 79% | [2]; [8] 86% | [2]; at 50.0 µM 75.1% | [3]; [8] 90% | [4]; [8] 87% | [4]; at 50.0 µM 94.5% | [5]; [8] 77% | [5]; at 50.0 µM 89.8% | [6]; [8] 85% | [6]; at 50.0 µM 79.6%
inactive: [1]; [7] 14% | [1]; at 50.0 µM 62.2% | [2]; [7] -13% | [3]; [7] 9% | [3]; at 50.0 µM 48.5% | [4]; [7] 5% | [5]; [7] 1% | [6]; [7] -10%

COc1cc2c(c3c1/c(=N/N(C)C)c1ccccc1n3C)C=CC(C)(C)O2
inactive: [1]; [7] 23% | [1]; at 50.0 µM 69.3% | [2]; [7] 24% | [2]; at 50.0 µM 1% | [3]; [7] 36% | [3]; at 50.0 µM 55.5% | [4]; [7] -10% | [4]; [8] 60% | [4]; at 50.0 µM -42.3% | [5]; [7] 38% | [5]; at 50.0 µM -15.7% | [6]; [7] 38% | [6]; at 50.0 µM 44.8%
active: [1]; [8] 85% | [2]; [8] 85% | [3]; [8] 91% | [5]; [8] 96% | [6]; [8] 93%

CNC(=O)OCCN1c2ccccc2Sc2ccccc21
active: [1]; [8] 93% | [1]; at 50.0 µM 89.5% | [2]; at 50.0 µM 92% | [3]; [8] 91% | [3]; at 50.0 µM 93.3% | [4]; [8] 82% | [4]; at 50.0 µM 90.3% | [5]; [8] 95% | [5]; at 50.0 µM 92% | [6]; [8] 92% | [6]; at 50.0 µM 91.5%
inactive: [1]; [7] -22% | [2]; [7] -9% | [2]; [8] 68% | [3]; [7] 8% | [4]; [7] -1% | [5]; [7] 0% | [6]; [7] -9%

N#Cc1c(-c2ccccc2)cc(-c2ccccc2)n(C2OC(CO)C(O)C(O)C2O)c1=S (configuration not stated)
93% (active) and 32.5% (inactive): [1]; at 50.0 µM
inactive: [1]; [7] -4% and 0% | [1]; [8] 4% and -12% | [2]; [7] -7% and -4% | [2]; [8] -19% and -15% | [2]; at 50.0 µM 40.9% and -23.4% | [3]; [7] -14% and 4% | [3]; [8] 10% and 8% | [3]; at 50.0 µM 4% and -26.1% | [4]; [7] 10% and -1% | [4]; [8] 22% and 18% | [4]; at 50.0 µM -35% and -38.9% | [5]; [7] -1% and 10% | [5]; [8] 11% and 4% | [5]; at 50.0 µM 53.6% and -49.4% | [6]; [7] 9% and 1% | [6]; [8] 8% and -7% | [6]; at 50.0 µM 60.5% and 1%

CCc1cc2c(cc1C(C)=O)C(C)(C)CCC2
inactive: [1]; [7] 6% | [2]; [7] 2% | [3]; [7] 14% | [4]; [7] 11% | [5]; [7] -3% | [6]; [7] 9%
active: [1]; [8] 95% | [1]; at 50.0 µM 98.5% | [2]; [8] 97% | [2]; at 50.0 µM 98.7% | [3]; [8] 98% | [3]; at 50.0 µM 98.5% | [4]; [8] 97% | [4]; at 50.0 µM 93% | [5]; [8] 96% | [5]; at 50.0 µM 98.7% | [6]; [8] 98% | [6]; at 50.0 µM 98.7%

O=C(O)COc1ccc(OCC(=O)O)cc1
inactive: [1]; [7] 3% | [1]; [8] 42% | [1]; at 50.0 µM -11.4% and 55.8% | [2]; [7] -3% | [2]; [8] -2% | [2]; at 50.0 µM -5.05% and -20.9% | [3]; [7] -1% | [3]; [8] 1% | [3]; at 50.0 µM -11.5% | [4]; [7] 1% | [4]; [8] -5% | [4]; at 50.0 µM -68.3% | [5]; [7] 1% | [5]; [8] 4% | [5]; at 50.0 µM -4.55% | [6]; [7] -3% | [6]; [8] 1% | [6]; at 50.0 µM 0.9% and 18.2%

OC1(C2C=CC=C2)c2ccccc2C=Cc2ccccc21
inactive: [1]; [7] 4% | [1]; [8] 51% | [2]; [7] 13% | [2]; [8] 48% | [2]; at 50.0 µM 10.7% | [3]; [7] 4% | [3]; [8] 54% | [4]; [7] -36% | [4]; at 50.0 µM 48.4% | [5]; [7] -14% | [5]; [8] -85% | [5]; at 50.0 µM 69.5% | [6]; [7] 9% | [6]; [8] 37%
active: [1]; at 50.0 µM 91% | [3]; at 50.0 µM 78.6% | [4]; [8] 70% | [6]; at 50.0 µM 89.6%

Source: PubChem BioAssay (NCI)
